From PubChem BioAssay (Tox21)
Records with an inconclusive call do not appear. Unmarked numbers belong to inactive results. Active and inactive are the calls of the source. Calls follow the shape of the dose curve; as a rule, active = well fitted cell-killing curve with a large enough effect in the repeat runs; inconclusive = weak or mixed curves, or effect the other way; inactive = flat fitted curve, though single readings scatter.

test: qHTS RealTime-Glo MT Cell Viability Assay in HEK293 cells - 16 hour (AID 1224872); conditions: RealTime-Glo luminescence; series mostly up to 76.8 µM; activity change, negative = cytotoxicity: at the top concentration; also: nearly all actives have a fitted effect of over 50% in size; as to activity change, negative = cytotoxicity: top concentration of the series differs between compounds
From the text: National Center for Advancing Translational Sciences [NCATS]
NIH Chemical Genomics Center [NCGC]
U.S. Environmental Protection Agency [EPA]
National Institutes of Environmental Health Sciences [NIEHS]
National Toxicology Program [NTP]
U.S. Food and Drug Administration [FDA]
Measure of cell viability is critical in the cell-base assay. Analysis of cell viability is necessary for the characterization of cell responses to cytotoxic drugs and environmental stress. A RealTime-Glo MT Cell Viability Assay to monitor cell viability in real time of continues cell culture during 40 hours of compound treatment was used to screen Tox21 10K library compounds in Hek293 cells. The RealTime-Glo MT Cell Viability Assay is a nonlytic, homogeneous, bioluminescent method to measure cell viability in real time using a simple, plate-based method. The assay involves adding NanoLuc luciferase and a cell-permeant prosubstrate to cells in culture. Viable cells reduce the proprietary prosubstrate to generate a substrate for NanoLuc luciferase. This substrate diffuses from cells into the surrounding culture medium, where it is rapidly used by the NanoLuc Enzyme to produce a luminescent signal. The signal correlates with the number of viable cells, making the assay well suited for cytotoxicity studies.
Tox21 Assay Protocol Summary:
The mixture of Hek293 cell suspension and reagents were dispensed at 600cells/6 ul/well in 1536-well tissue culture treated black solid bottom plates using a Multidrop dispenser. After the assay plates were incubated at a 37 C/5% CO2 incubator for 5 hours, 23 nL of compounds dissolved in DMSO, positive and negative controls was transferred to the assay plate by a pintool work station. The plates were incubated at 37 C for 40 hours. The luminescence intensity were measured at 0h, 8h, 16h, 24h, 32h and 40h time points using ViewLux plate reader during compound treatment.
% is scaled to controls: 0 for no effect and ±100 for the full control effect; potency is read from the fitted curve at half-maximal effect.

Compound | activity change, negative = cytotoxicity | Potency
O=C(O)C(Cc1cc(I)c(O)c(I)c1)c1ccccc1 (stereo not given) | -2.51% [at 35.3 µM] | 
Cc1ccc(/C=N/n2c(-c3ccccc3)csc2=S)cc1 | -0.665% [at 35.3 µM] | 
CCCCC/C(=C\c1ccccc1)CO | -25.4% | 
C[Si]1(C)O[Si](C)(C)O[Si](C)(C)O1 | 1.77% | 
O=C(CCCCCCC(=O)Nc1ccccc1)NO |  | 2.68 µM (active)
Brc1cc(-c2ccc(Br)c(Br)c2Br)cc(Br)c1Br | 1.06% [at 35.3 µM] | 
Cc1cc(O)c(C(C)C)cc1Cl | -3.1% [at 35.3 µM] | 
CCCCCCCC/C=C\CCCCCCCC(=O)OC(CO)CO | -7.35% | 
CC(C)c1nnc2ccc(-c3ocnc3-c3cc(F)ccc3F)cn12 |  | 17.4 µM (active)
COCCOC(=O)C1=C(C)NC(C)=C(C(=O)OC/C=C/c2ccccc2)C1c1cccc([N+](=O)[O-])c1 (stereo not given) | -23.6% [at 35.3 µM] | 
C=CC(C)=CCC=C(C)C | 11.2% | 
O=C1NCCN1 | 5.45% | 
CO/N=C1\CN(c2nc3c(cc2F)c(=O)c(C(=O)O)cn3C2CC2)CC1CN (stereo not given) | 3.65% [at 35.3 µM] | 
CCCCC(CC)CNCC(CC)CCCC (stereo not given) | 2.68% | 
CN1C(=O)CC(C)(c2ccccc2)C1=O (stereo not given) | -6.6% [at 35.3 µM] | 
CCCCN(CCCC)CCCOC(=O)c1ccc(N)cc1 | -21.6% [at 35.3 µM] | 
O=C(O)c1snc(Cl)c1Cl | 5.46% | 
CC(C)=CC=O | 10.5% | 
CCN(CC)CCNC(=O)c1ccc(NC(C)=O)cc1 | -0.9% [at 35.3 µM] | 
CC(=O)CC(c1ccc([N+](=O)[O-])cc1)c1c(O)c2ccccc2oc1=O (stereo not given) | -0.943% [at 35.3 µM] | 

Compound | activity change, negative = cytotoxicity | Potency
CCCc1c(OCCCOc2ccc(OCC(=O)O)cc2)ccc(C(C)=O)c1O | -7.95% | 
CC(CCc1ccc2c(c1)OCO2)NN (stereo not given) | 1.63% [at 35.3 µM] | 
CCCCN(CCCC)C(=S)SSC(=S)N(CCCC)CCCC |  | 48.5 µM (active)
NC(=O)Nc1ccc(Cl)cc1 | 3.75% | 
COC(=O)CC(=O)C(C)(C)C | -1.05% | 
CCC(C)=O | 12.8% | 
C[N+](C)(C)CCOC(N)=O | 3.45% [at 35.3 µM] | 
CN1CCN(c2c(F)cc3c(=O)c(C(=O)O)cn4c3c2OCN4C)CC1 | 1.07% [at 15.8 µM] | 
CCn1cc(C(=O)O)c(=O)c2cc(F)c(N3CCNCC3)nc21 | 7.68% [at 35.3 µM] | 
C=CC(C)(O)CCCC(C)CCCC(C)CCCC(C)C (stereo not given) | 0.963% | 
CCOc1cc(N)c(Cl)cc1C(=O)NCC1CN(Cc2ccc(F)cc2)CCO1 (stereo not given) |  | 16.9 µM (active)
Cc1oncc1C(=O)Nc1ccc(C(F)(F)F)cc1 |  | inactive
CCOC(=N)CC(=O)OCC | -2.89% | 
O=C(CCC1CCN(Cc2ccccc2)CC1)c1ccc2c(c1)NCCCC2 |  | 9.52 µM (active)
CC1C2CC(CC2C2CCCC(O)C2)C1(C)C (stereo not given) | -26.9% | 
O=C(CCCN1CCC(O)(c2ccc(Br)cc2)CC1)c1ccc(F)cc1 |  | 9.52 µM (active)
CO[C@@]12[C@H](COC(N)=O)C3=C(C(=O)C(C)=C(N)C3=O)N1C[C@@H]1N[C@@H]12 | -29.3% [at 35.3 µM] | 
CCCC(=O)O[C@]1(C(=O)COC(=O)CC)CC[C@H]2[C@@H]3CCC4=CC(=O)CC[C@]4(C)[C@H]3[C@@H](O)C[C@@]21C | 5.42% [at 15.8 µM] | 
COc1ccc([C@@H]2Sc3ccccc3NC(=O)[C@@H]2O)cc1 | -14.4% [at 35.3 µM] | 
Cc1ccc(Nc2nccc(N(C)c3ccc4c(C)n(C)nc4c3)n2)cc1S(N)(=O)=O |  | 1.9 µM (active)
